# According to PubChem BioAssay (NCATS):
# Inconclusive results are not listed. A call without a number means that no potency is given here. The source made the active and inactive calls. Unless noted, calls follow the shape of the dose curve; as a rule, active = well fitted curve in the direction sought with a large enough effect; inconclusive = small, poorly fitted or top-dose-only effect, or another doubt; inactive = no such curve, though single readings can be large; an effect the other way counts as inactive or inconclusive.
# Key:
# [1] = Validation screen for small molecules that induce DNA re-replication in MCF 10A normal breast cells (AID 463097); also: nearly all actives have a fitted effect of over 60% in size; also: potency is read from the fitted curve at half-maximal effect
# Summary of the method: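 250 MCF 10A cells/well; compound pin-transferred; 48 hr, 37 C, 5% CO2; Hoechst 40 min; imaged 405/500-530 nm. Hits = more high-intensity nuclei.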
# [2] = biological target: Ubiquitin carboxyl-terminal hydrolase 2 (Homo sapiens) (UniProt O75604); assay: qHTS Validation Assay for Inhibitors of Ubiquitin-specific Protease USP2a Using CHOP2 as the Reporter (AID 463106)
# Summary of the method: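 Fluorescence read-out at Ex 485nm/Em 531nm after 60min RT, following addition of 25nM Ub-CHOP2 plus 25nM reporter substrate to USP2 core (10nM) pretreated 30min with compound. Data normalized to NEM full inhibition; concentration-response curves fitted.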
# [3] = biological target: DNA polymerase III PolC-type (Bacillus subtilis (strain 168)) (UniProt P13267); assay: qHTS Validation Assay for the Inhibitors of DNA Replication in Gram-Positive Bacteria (AID 485295);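 also: reconstituted holoenzyme with PolC plus beta clamp SSB and primase; PicoGreen fluorescence of double-stranded DNA made on primed circular M13 template; series mostly up to about 57 µM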
# Summary of the method: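 PicoGreen fluorescence (ex 480–485/em 535–540 nm) reports dsDNA synthesized on ssM13Gori template with dNTPs/NTPs. Enzyme: holoenzyme rebuilt from purified PolC, beta subunit, SSB and primase. Compound preincubated before substrate addition; RT throughout.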
# [4] = biological target: Tumor susceptibility gene 101 protein (Homo sapiens) (UniProt Q99816); assay: qHTS Validation Assay for Iinhibitors of HIV-1 Budding by Blocking the Interaction of PTAP/TSG101 (AID 485342; calls by dose curve)
# Summary of the method: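 FP read-out: FITC-PTAP peptide, 50 nM final, binding Tsg101 binding domain, 10 uM final; 20 min r.t.; 10 mM HEPES pH 7.5, 0.15 M NaCl, 0.01% Tween 20, 3 mM EDTA, 0.1 mM TCEP.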
# [5] = biological target: Beta-2 adrenergic receptor (Homo sapiens) (UniProt P07550); assay: qHTS validation assay of beta-arrestin-biased ligands of beta2-adrenergic receptor (AID 485366)
# Summary of the method: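 Compound series up to 46 microM applied to beta2-AR/beta-arrestin Tango cells, 18 hr, 37 degrees C, 5% CO2. Read-out: tTA-driven luciferase luminescence, converted to %Activity; concentration-response curves assigned curve classes.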
# [6] = Quantitative high throughput screen for delayed death inhibitors of the malarial parasite plastid, 48 hour incubation (AID 488752); also: nearly all actives have a fitted effect of over 65% in size; also: potency is read from the fitted curve at half-maximal effect
# Summary of the method: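 Luciferase-expressing P. falciparum in RBCs, 2% Hct, 0.1% parasitemia final; RPMI 1640 + 0.5% Albumax; 48 h, 37 C, 5% CO2; luminescence readout, signal drop = growth inhibition.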
# [7] = biological target: Thioredoxin reductase 1, cytoplasmic (Rattus norvegicus) (UniProt O89049); assay: qHTS Assay for Inhibitors of Mammalian Selenoprotein Thioredoxin Reductase 1 (TrxR1) (AID 488773); settings: Potency: inhibition;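 also: drop in NADPH fluorescence over an 8 min run after selenite addition; series mostly up to about 57 µM; nearly all actives have a fitted effect of over 40% in size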
# Summary of the method: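 Inhibition is scored from the loss of NADPH fluorescence between first and last reads of an 8-min kinetic run. Selenite (400 uM) was the substrate, added after 15 min compound preincubation at room temperature.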
# [8] = biological target: Flap endonuclease 1 (Homo sapiens) (UniProt P39748); assay: qHTS Validation Assay for the Inhibitors of Human Flap endonuclease 1 (FEN1) (AID 488816)
# Summary of the method: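 Enzyme reagent 10 nM; cpds pinned; 15 min RT preinc.; substrate 50 nM final; reads t=0 and 15 min; no-enzyme buffer wells as neg. control; normalized data, 4-parameter Hill fit.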
# [9] = biological target: M-phase phosphoprotein 8 (Homo sapiens) (UniProt Q99549); assay: qHTS Validation Assay for Inhibitors for MPP8 Chromodomain Interactions with Methylated Histone Tails (AID 488949); also: nearly all actives have a fitted effect of over 55% in size; also: potency is read from the fitted curve at half-maximal effect
# Summary of the method: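 AlphaScreen read-out: streptavidin donor and nickel chelate acceptor beads (final 10 ug/mL), 30 min in the dark at RT. Complex of 50 nM MPP8 and 50 nM b-H3(1-18)K9me3 peptide had been exposed to compounds for 30 min beforehand.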
# [10] = biological target: Chromobox protein homolog 1 (Homo sapiens) (UniProt P83916); assay: qHTS Validation Assay for Inhibitors of HP1-beta Chromodomain Interactions with Methylated Histone Tails (AID 488953); also: nearly all actives have a fitted effect of over 50% in size; also: potency is read from the fitted curve at half-maximal effect
# Summary of the method: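 AlphaScreen proximity readout: streptavidin donor and Ni-chelate acceptor beads, 10 ug/mL final, 30 min dark, RT. Complex of 50 nM HP1-beta and 50 nM b-H3(1-18)K9me3 formed 30 min, then compound-treated 30 min; PBS pH 7.4/0.01% Tween-20.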
# [11] = biological target: Methanococcus maripaludis chaperonin (MmCpn) (UniProt Q6LX38); assay: High-Throughput Screening for Modulators of Cytosolic Chaperonin Activity: MmCpn Primary Screen (AID 488978);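 also: 50 nM MmCpn enzyme hydrolysing 30 µM ATP at 37 °C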
# Summary of the method: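 ADP formation read by HTRF Transcreener, 665/590 nm emission after 320 nm excitation. Enzyme: archaeal chaperonin at 50 nM final; substrate ATP 30 uM final; 10 min, 37C, after 5 min compound preincubation at RT.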
# [12] = biological target: Thyrotropin receptor (Homo sapiens) (UniProt P16473); assay: qHTS Assay for Antagonists of the Thyroid Stimulating Hormone Receptor (AID 488980); also: series mostly up to about 58 µM
# Summary of the method: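 TSHR-HEK293 cells; 70 uM RO 20-1724 PDE inhibitor; compound + EC80 TSH (4 nM final); anti-cAMP cryptate antibody/cAMP-d2 in lysis buffer, 30 min RT; HTRF 665/620 nm read.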
# [13] = biological target: D(1A) dopamine receptor (Homo sapiens) (UniProt P21728); assay: HTS Assay for Allosteric Agonists of the Human D1 Dopamine Receptor: Primary Screen for Potentiators (AID 488982); also: potency is read from the fitted curve at half-maximal effect
# Summary of the method: (§1)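 Tetracycline-induced HEK293 Trex D1 cells with forced coupling to calcium, loaded with no-wash calcium dye; kinetic fluorescence read 180 s after compound addition for agonism, then a further 180 s after an EC20 dopamine challenge for potentiation.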
# [14] = biological target: D(1A) dopamine receptor (Homo sapiens) (UniProt P21728); assay: HTS Assay for Allosteric Agonists of the Human D1 Dopamine Receptor: Primary Screen for Antagonists (AID 488983);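 also: calcium flux response to an EC80 dopamine challenge measured with no-wash dye; nearly all actives have a fitted effect of over 65% in size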; also: potency is read from the fitted curve at half-maximal effect
# Summary of the method: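 Calcium flux readout, no-wash dye, inducible HEK293 T-REx D1 line (force-coupled). Compound added after 10 s baseline, 180 s kinetic read; then dopamine at EC80, further 180 s read.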
# [15] = qHTS Validation Assay to Find Inhibitors of Chronic Active B-Cell Receptor Signaling (AID 485345; active = well fitted curve in the direction sought with a large enough effect in the main read-out, with a control signal flat, not every such curve was filed as active)
# Summary of the method: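 TMD8 ABC-DLBCL cells stably carrying doxycycline-inducible IkappaBalpha–green luciferase fusion plus unfused red luciferase; compounds 46 uM to 3 nM, 4 h at 37C with doxycycline. Corrected green/red luminescence ratio normalized to 10 uM MG-132 and basal cell wells; curves fitted.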
# [16] = biological target: Transient receptor potential cation channel subfamily V member 1 (Homo sapiens) (UniProt Q8NER1); assay: HTS Assay for Compounds that Act as Enhancers of the Vanilloid Receptor 1 (AID 488979)
# Summary of the method: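 TRPV1 cells loaded with Fluo-8 calcium dye; compound added and Ca2+ signal (ex 480/em 520 nm) followed 3 min, then capsaicin at EC20 added and read 2 more min to detect enhancement.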
# [17] = biological target: D(1A) dopamine receptor (Homo sapiens) (UniProt P21728); assay: HTS Assay for Allosteric Agonists of the Human D1 Dopamine Receptor: Primary Screen for Agonists (AID 488981)
# Summary of the method: as §1
# [18] = biological target: Thioredoxin reductase 1, cytoplasmic (Rattus norvegicus) (UniProt O89049); assay: qHTS Assay for Substrates of Mammalian Selenoprotein Thioredoxin Reductase 1 (TrxR1) (AID 488772);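 also: series mostly up to about 57 µM; a drop in NADPH fluorescence below the no-compound background marks a TrxR1 substrate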
# Summary of the method: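 In this dual-purpose format, potential substrates are identified from the first fluorescence read after selenite addition, not from the 8-minute delta. Rat enzyme is preincubated with NADPH and then with compound at ~22 deg C.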
# [19] = biological target: ATP-dependent 6-phosphofructokinase (Trypanosoma brucei brucei) (UniProt O15648); assay: qHTS Validation Assay to Find Inhibitors of T. brucei phosphofructokinase (AID 485368); settings: outcome: dose series up to 57.5 µM
# Summary of the method: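 qHTS format, up to 57 uM. PFK 1.25 nM; F6P 0.5 mM; ATP 0.1 mM; 5 mM MgCl2, 0.01% Tween20, 0.1% BSA; 0.1 M TEA pH 8.0; 45 min RT; ADP-Glo readout; no-enzyme control = full inhibition.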
# [20] = Quantitative high throughput screen for delayed death inhibitors of the malarial parasite plastid, 96 hour incubation (AID 488745); also: nearly all actives have a fitted effect of over 70% in size; also: potency is read from the fitted curve at half-maximal effect
# Summary of the method: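 Luciferase-expressing P. falciparum, infected RBCs 2% Hct/0.1% parasitemia (final); 96 h cpd exposure, 37 C, 5% CO2; RPMI 1640 + 0.5% Albumax, bicarbonate, gentamycin. Readout: luminescence loss = growth inhibition.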
# Sequence of Thyrotropin receptor (Homo sapiens) (P16473 whole entry, looked up): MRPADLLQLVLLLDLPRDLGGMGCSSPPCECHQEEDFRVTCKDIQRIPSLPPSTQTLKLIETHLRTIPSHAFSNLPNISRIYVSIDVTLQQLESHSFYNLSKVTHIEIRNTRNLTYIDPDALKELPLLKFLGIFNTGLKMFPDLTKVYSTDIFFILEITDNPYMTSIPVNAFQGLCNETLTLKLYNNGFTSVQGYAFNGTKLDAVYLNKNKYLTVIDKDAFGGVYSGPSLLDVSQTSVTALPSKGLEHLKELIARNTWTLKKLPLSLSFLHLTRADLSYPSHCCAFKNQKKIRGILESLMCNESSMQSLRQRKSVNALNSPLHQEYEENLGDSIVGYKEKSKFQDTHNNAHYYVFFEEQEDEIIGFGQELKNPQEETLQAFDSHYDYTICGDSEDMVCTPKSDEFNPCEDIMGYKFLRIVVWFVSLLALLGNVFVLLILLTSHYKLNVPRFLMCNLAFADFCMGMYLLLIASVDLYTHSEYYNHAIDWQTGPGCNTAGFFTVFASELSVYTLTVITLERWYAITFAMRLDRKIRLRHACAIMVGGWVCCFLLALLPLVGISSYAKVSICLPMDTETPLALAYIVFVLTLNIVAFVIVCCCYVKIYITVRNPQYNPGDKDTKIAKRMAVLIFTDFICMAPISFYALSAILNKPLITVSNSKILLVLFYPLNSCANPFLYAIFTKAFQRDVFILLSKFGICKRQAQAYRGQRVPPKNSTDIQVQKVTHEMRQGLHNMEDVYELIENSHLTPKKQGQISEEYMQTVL
# Sequence of Methanococcus maripaludis chaperonin (MmCpn) (Q6LX38 1-543): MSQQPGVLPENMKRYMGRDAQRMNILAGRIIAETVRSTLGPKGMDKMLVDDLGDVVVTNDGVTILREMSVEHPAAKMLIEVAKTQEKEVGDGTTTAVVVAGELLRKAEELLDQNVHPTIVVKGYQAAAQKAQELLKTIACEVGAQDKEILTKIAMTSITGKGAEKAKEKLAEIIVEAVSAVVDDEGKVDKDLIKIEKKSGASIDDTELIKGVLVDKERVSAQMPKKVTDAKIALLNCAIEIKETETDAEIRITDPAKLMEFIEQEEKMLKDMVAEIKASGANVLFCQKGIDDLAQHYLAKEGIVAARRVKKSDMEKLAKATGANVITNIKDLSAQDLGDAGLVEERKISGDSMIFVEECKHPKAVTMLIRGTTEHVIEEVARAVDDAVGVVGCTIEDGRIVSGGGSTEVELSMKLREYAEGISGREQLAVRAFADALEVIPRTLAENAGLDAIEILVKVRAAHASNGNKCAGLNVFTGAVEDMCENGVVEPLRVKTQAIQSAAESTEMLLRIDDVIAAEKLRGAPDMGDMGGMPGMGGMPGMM
# Sequence of Ubiquitin carboxyl-terminal hydrolase 2 (Homo sapiens) (O75604 whole entry, looked up): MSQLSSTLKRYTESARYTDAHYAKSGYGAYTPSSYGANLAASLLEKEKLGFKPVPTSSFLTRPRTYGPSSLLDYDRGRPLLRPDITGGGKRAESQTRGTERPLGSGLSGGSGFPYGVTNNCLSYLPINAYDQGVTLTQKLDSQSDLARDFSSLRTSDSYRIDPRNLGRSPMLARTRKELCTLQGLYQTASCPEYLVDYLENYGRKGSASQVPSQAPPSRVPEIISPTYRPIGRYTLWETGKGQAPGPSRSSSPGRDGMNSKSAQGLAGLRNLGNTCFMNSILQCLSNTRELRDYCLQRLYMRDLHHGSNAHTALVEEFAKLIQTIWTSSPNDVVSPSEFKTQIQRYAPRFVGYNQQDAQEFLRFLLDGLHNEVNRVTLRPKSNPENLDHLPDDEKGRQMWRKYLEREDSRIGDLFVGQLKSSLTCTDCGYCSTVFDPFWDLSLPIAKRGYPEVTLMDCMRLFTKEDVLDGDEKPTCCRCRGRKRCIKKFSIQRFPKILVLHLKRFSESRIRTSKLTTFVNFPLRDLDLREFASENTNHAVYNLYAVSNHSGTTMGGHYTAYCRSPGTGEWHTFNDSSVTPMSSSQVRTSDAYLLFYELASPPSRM
# Sequence of Tumor susceptibility gene 101 protein (Homo sapiens) (Q99816 whole entry, looked up, the tested form may be a part): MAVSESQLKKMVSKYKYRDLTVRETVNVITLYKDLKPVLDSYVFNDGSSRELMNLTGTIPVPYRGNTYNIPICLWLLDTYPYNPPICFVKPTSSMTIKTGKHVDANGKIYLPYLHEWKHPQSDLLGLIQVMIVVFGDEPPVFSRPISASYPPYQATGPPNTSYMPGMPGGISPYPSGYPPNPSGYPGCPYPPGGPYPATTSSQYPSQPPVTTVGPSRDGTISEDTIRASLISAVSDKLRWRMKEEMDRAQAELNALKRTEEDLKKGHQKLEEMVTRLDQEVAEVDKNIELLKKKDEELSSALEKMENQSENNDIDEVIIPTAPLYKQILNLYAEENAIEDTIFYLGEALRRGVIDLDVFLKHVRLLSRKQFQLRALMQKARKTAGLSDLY
# Sequence of M-phase phosphoprotein 8 (Homo sapiens) (Q99549 whole entry, looked up): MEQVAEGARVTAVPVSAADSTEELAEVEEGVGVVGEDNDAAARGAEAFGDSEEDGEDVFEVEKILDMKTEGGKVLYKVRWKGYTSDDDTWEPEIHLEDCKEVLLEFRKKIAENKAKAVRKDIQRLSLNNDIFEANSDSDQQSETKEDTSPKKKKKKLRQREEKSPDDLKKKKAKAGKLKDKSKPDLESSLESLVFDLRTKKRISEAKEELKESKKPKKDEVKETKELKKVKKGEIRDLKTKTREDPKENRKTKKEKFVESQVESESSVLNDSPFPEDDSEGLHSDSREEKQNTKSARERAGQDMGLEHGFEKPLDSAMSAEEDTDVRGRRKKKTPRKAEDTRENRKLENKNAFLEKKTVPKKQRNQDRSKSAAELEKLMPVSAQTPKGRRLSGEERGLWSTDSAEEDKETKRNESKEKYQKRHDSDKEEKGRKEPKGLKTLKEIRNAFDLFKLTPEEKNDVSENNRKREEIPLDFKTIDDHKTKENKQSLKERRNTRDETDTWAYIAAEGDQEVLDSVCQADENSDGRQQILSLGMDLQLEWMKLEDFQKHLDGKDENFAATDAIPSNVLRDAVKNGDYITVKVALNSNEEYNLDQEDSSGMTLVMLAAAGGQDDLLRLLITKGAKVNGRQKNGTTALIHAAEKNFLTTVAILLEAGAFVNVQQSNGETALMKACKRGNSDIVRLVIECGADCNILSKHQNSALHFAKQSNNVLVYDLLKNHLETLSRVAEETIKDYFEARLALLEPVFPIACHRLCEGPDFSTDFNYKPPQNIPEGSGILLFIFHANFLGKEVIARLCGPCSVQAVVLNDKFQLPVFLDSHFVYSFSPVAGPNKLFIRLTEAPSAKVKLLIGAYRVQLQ
# Sequence of Thioredoxin reductase 1, cytoplasmic (Rattus norvegicus) (O89049 whole entry, looked up): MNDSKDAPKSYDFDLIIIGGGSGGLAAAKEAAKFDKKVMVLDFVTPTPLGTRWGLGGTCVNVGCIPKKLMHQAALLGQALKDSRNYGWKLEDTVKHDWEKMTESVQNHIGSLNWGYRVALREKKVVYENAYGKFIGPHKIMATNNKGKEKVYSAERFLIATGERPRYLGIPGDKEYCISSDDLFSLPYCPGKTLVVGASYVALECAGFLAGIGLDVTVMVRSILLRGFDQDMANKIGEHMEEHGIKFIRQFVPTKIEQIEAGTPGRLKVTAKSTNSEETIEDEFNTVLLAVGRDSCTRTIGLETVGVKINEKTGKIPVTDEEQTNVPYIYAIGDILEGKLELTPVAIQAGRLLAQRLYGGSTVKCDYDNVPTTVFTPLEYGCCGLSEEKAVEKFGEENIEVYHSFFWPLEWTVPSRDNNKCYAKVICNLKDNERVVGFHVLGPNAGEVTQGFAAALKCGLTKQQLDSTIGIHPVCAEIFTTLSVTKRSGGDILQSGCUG
# Sequence of Beta-2 adrenergic receptor (Homo sapiens) (P07550 whole entry, looked up): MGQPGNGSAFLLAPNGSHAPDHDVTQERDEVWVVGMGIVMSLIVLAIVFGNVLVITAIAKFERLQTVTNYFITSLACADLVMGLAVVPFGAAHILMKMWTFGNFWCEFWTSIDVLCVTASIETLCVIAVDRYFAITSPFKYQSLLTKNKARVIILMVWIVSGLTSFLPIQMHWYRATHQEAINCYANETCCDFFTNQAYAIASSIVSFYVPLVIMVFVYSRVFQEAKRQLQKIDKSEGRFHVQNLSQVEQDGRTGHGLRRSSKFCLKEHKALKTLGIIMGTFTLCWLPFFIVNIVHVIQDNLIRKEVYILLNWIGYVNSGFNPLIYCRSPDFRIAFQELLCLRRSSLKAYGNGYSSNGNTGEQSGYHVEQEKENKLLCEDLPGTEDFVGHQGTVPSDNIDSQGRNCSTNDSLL
# Sequence of Chromobox protein homolog 1 (Homo sapiens) (P83916 whole entry, looked up): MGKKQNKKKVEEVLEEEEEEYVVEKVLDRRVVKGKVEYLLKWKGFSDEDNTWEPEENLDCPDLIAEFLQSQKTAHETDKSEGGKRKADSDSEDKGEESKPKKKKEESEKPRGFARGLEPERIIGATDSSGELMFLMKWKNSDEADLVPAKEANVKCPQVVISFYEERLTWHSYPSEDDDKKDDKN
# Sequence of D(1A) dopamine receptor (Homo sapiens) (P21728 whole entry, looked up): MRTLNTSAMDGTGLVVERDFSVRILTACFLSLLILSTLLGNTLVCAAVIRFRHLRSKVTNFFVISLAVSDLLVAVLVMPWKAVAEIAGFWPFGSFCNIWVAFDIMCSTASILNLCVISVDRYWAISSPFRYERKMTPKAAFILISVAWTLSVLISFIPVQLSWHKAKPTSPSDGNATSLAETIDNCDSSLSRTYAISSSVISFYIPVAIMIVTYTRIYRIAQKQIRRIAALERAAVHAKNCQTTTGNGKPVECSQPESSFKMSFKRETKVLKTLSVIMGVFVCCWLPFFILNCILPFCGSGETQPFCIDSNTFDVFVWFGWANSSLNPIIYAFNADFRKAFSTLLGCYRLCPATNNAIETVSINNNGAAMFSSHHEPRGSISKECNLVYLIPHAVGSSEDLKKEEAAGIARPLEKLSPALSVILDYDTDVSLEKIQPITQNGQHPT
Structure (SMILES),Potency [1],outcome [2],Potency [3],outcome [4],outcome [5],Potency [6],Potency [7],Potency [8],Potency [9],Potency [10],outcome [11],outcome [12],Potency [13],Potency [14],Potency [15],outcome [16],Potency [17],outcome [18],outcome [19],Potency [20]
COC(=O)[C@H]1[C@H]2C[C@@H]3c4[nH]c5cc(OC)ccc5c4CCN3C[C@H]2C[C@@H](OC(=O)c2cc(OC)c(OC)c(OC)c2)[C@@H]1OC,11.2 µM (active),inactive,inactive,inactive,inactive,1.47 µM (active),inactive,inactive,20 µM (active),39.8 µM (active),inactive,inactive,inactive,inactive,–,–,–,–,–,–
OCCN1CCN(CCCN2c3ccccc3C=Cc3ccccc32)CC1,inactive,inactive,inactive,inactive,inactive,–,–,inactive,inactive,–,inactive,inactive,inactive,11.2 µM (active),inactive,inactive,inactive,–,–,–
CSc1ccc(C(=O)c2[nH]c(=O)[nH]c2C)cc1,inactive,inactive,inactive,inactive,inactive,inactive,inactive,inactive,inactive,inactive,inactive,inactive,2.31 µM (active),inactive,inactive,–,inactive,inactive,–,–
CC(C(=O)O)c1ccc(CC2CCCC2=O)cc1 (stereo unspecified),inactive,inactive,inactive,inactive,inactive,inactive,inactive,inactive,inactive,–,inactive,inactive,inactive,inactive,inactive,–,inactive,–,–,–
O=C1CC2(CCCC2)CC(=O)N1CCCCN1CCN(c2ncccn2)CC1,inactive,inactive,inactive,inactive,inactive,inactive,inactive,inactive,inactive,–,inactive,inactive,–,inactive,inactive,–,inactive,inactive,–,–
CN(C)CCOC(=O)COc1ccc(Cl)cc1,inactive,inactive,inactive,inactive,inactive,–,inactive,inactive,inactive,inactive,inactive,inactive,inactive,inactive,inactive,–,–,inactive,–,–
CC(C)COCC(CN(Cc1ccccc1)c1ccccc1)N1CCCC1 (stereo unspecified),inactive,inactive,inactive,inactive,inactive,inactive,inactive,inactive,inactive,inactive,inactive,–,inactive,inactive,inactive,inactive,inactive,–,–,–
Fc1ccc(C(c2ccc(F)cc2)N2CCN(C/C=C/c3ccccc3)CC2)cc1,12.6 µM (active),inactive,inactive,inactive,inactive,–,–,inactive,inactive,–,inactive,inactive,inactive,inactive,inactive,inactive,inactive,–,–,–
OC(CCN1CCCCC1)(c1ccccc1)C1CCCCC1 (stereo unspecified),inactive,inactive,inactive,inactive,inactive,–,–,inactive,inactive,inactive,inactive,inactive,inactive,inactive,–,–,inactive,inactive,–,–
NC(=O)c1ncn([C@@H]2O[C@H](CO)[C@@H](O)[C@H]2O)c1O,inactive,inactive,inactive,inactive,inactive,inactive,–,inactive,inactive,inactive,inactive,inactive,inactive,inactive,inactive,inactive,inactive,inactive,–,–
CCN(CC)CCOCCOC(=O)C1(c2ccccc2)CCCC1,inactive,inactive,inactive,inactive,inactive,inactive,inactive,inactive,inactive,inactive,inactive,inactive,inactive,inactive,inactive,–,inactive,inactive,–,–
COc1ccc(CCN(C)CCCC(C#N)(c2cc(OC)c(OC)c(OC)c2)C(C)C)cc1OC (stereo unspecified),inactive,inactive,inactive,inactive,inactive,8.28 µM (active),inactive,inactive,inactive,inactive,inactive,inactive,inactive,inactive,–,–,inactive,inactive,inactive,11.7 µM (active)
CCn1cc(C(=O)O)c(=O)c2cc3c(cc21)OCO3,inactive,inactive,inactive,inactive,inactive,–,inactive,inactive,inactive,–,inactive,inactive,inactive,inactive,inactive,inactive,–,–,–,–
COc1cc(Cc2cnc(N)nc2N)cc(OC)c1OC,inactive,inactive,inactive,inactive,–,inactive,inactive,–,–,–,inactive,inactive,inactive,inactive,inactive,inactive,inactive,inactive,inactive,inactive
COCCCC/C(=N\OCCN)c1ccc(C(F)(F)F)cc1,inactive,inactive,inactive,inactive,inactive,–,inactive,–,inactive,inactive,inactive,inactive,inactive,inactive,–,–,–,–,–,–
CCn1ccnc1CC1COc2ccccc2O1 (stereo unspecified),inactive,inactive,inactive,inactive,inactive,inactive,inactive,inactive,inactive,inactive,inactive,inactive,inactive,inactive,inactive,inactive,inactive,–,–,–
Nc1ncn([C@@H]2O[C@H](CO)[C@@H](O)[C@H]2O)c(=O)n1,3.16 µM (active),inactive,inactive,inactive,inactive,inactive,inactive,inactive,inactive,inactive,inactive,inactive,inactive,inactive,–,inactive,–,–,–,inactive
